Assay results taken from PubChem BioAssay AID1159580 (chemical genetic matrix, 2015).
Values joined by “and” are separate entries in the source; they are usually repeats but may differ in a detail not shown here. Equal entries are not always repeated. Out of some 5,500 compounds screened, about 2,000 (36%) were called active. About 18% were inconclusive and are not listed. Rule as the data show it: active = normalized growth mostly below about 0.91 (no sharp cut-off); inconclusive = no clear call, values can overlap the other calls; inactive = mostly above about 0.92. The list shows a part of the results.

Assay: chemical genetic growth profiling, strain panel (AID 1159580);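 also: tested at 20 µM; growth read once vehicle control cultures reached saturation at 30 °C; 1 = growth at the plate median or of vehicle wells; lower values mean less growth of the strain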
Details: growth OD

Measured: normalized growth

COc1ccc(Cl)cc1C(=O)NCCc1ccc(S(=O)(=O)NC(=O)NC2CCCCC2)cc1
inactive: S. cerevisiae deletion strains, locus YJR075W, strain HOC1, hits give low values 0.98 and 0.984 | S. cerevisiae deletion strains, locus YKL009W, strain mrt4, hits give low values 1.02 | S. cerevisiae deletion strains, locus YKL068W, hits give low values 1.04 | S. cerevisiae deletion strains, locus YKL085W, strain MDH1 (second series), hits give low values 0.977 | S. cerevisiae deletion strains, locus YKL085W, strain MDH1, hits give low values 0.977 | S. cerevisiae deletion strains, locus YKL160W, strain elf1, hits give low values 1.01 | S. cerevisiae deletion strains, locus YKL190W, strain CNB1, hits give low values 0.945 | S. cerevisiae deletion strains, locus YKR001C, strain vps1, hits give low values 0.997 | S. cerevisiae deletion strains, locus YKR026C, strain gcn3, hits give low values 0.989 | S. cerevisiae deletion strains, locus YKR091W, strain srl3, hits give low values 0.993 | S. cerevisiae deletion strains, locus YLL001W, strain dnm1, hits give low values 1.01 | S. cerevisiae deletion strains, locus YLL026W, hits give low values 0.995 | S. cerevisiae deletion strains, locus YLL041C, strain sdh2, hits give low values 1 | S. cerevisiae deletion strains, locus YLR027C, strain aat2, hits give low values 1.01 | S. cerevisiae deletion strains, locus YLR039C, strain RIC1, hits give low values 0.963 | S. cerevisiae deletion strains, locus YLR058C, strain SHM2, hits give low values 0.972 | S. cerevisiae deletion strains, locus YLR102C, strain apc9, hits give low values 0.989 | S. cerevisiae deletion strains, locus YLR113W, strain HOG1, hits give low values 1.01 | S. cerevisiae deletion strains, locus YLR221C, strain rsa3, hits give low values 1 | S. cerevisiae deletion strains, locus YLR258W, strain gsy2, hits give low values 0.982 | S. cerevisiae deletion strains, locus YLR262C, strain YPT6 (second series), hits give low values 0.999 | S. cerevisiae deletion strains, locus YLR262C, strain YPT6, hits give low values 0.915 | S. cerevisiae deletion strains, locus YLR268W, strain sec22, hits give low values 0.966 | S. cerevisiae deletion strains, locus YLR320W, strain mms22, hits give low values 1 | S. cerevisiae deletion strains, locus YLR330W, strain CHS5, hits give low values 0.994 | S. cerevisiae deletion strains, locus YLR342W, strain FKS1 (second series), hits give low values 1.1 | S. cerevisiae deletion strains, locus YLR342W, strain FKS1, hits give low values 1.01 | S. cerevisiae deletion strains, locus YLR357W, strain rsc2, hits give low values 0.998 | S. cerevisiae deletion strains, locus YLR370C, strain arc18, hits give low values 0.998 | S. cerevisiae deletion strains, locus YLR371W, strain rom2, hits give low values 1.01 | S. cerevisiae deletion strains, locus YLR384C, strain iki3, hits give low values 1 | S. cerevisiae deletion strains, locus YLR418C, strain cdc73, hits give low values 0.944 | S. cerevisiae deletion strains, locus YML016C, strain PPZ1, hits give low values 0.987 | S. cerevisiae deletion strains, locus YML032C, strain rad52, hits give low values 1.02 | S. cerevisiae deletion strains, locus YML120C, strain ndi1, hits give low values 1.02 | S. cerevisiae deletion strains, locus YML124C, strain tub3, hits give low values 1 | S. cerevisiae deletion strains, locus YMR058W, strain fet3, hits give low values 0.999 | S. cerevisiae deletion strains, locus YMR078C, strain ctf18, hits give low values 0.998 | S. cerevisiae deletion strains, locus YMR125W, strain sto1, hits give low values 0.992 | S. cerevisiae deletion strains, locus YMR129W, hits give low values 1.01 | S. cerevisiae deletion strains, locus YMR205C, strain PFK2, hits give low values 1 | S. cerevisiae deletion strains, locus YMR223W, strain ubp8, hits give low values 1.05 | S. cerevisiae deletion strains, locus YMR231W, strain pep5, hits give low values 1.01 | S. cerevisiae deletion strains, locus YMR263W, strain SAP30, hits give low values 0.961 and 1 | S. cerevisiae deletion strains, locus YMR307W, strain GAS1, hits give low values 1.06 and 0.976 | S. cerevisiae deletion strains, locus YNL067W, strain RPL9B, hits give low values 0.951 | S. cerevisiae deletion strains, locus YNL071W, strain lat1, hits give low values 1.01 | S. cerevisiae deletion strains, locus YNL128W, strain TEP1, hits give low values 0.911 | S. cerevisiae deletion strains, locus YNL153C, strain GIM3, hits give low values 0.943 and 1.04 | S. cerevisiae deletion strains, locus YNL175C, strain NOP13, hits give low values 1 | S. cerevisiae deletion strains, locus YNL183C, strain NPR1, hits give low values 0.947 | S. cerevisiae deletion strains, locus YNL197C, strain WHI3, hits give low values 1.01 | S. cerevisiae deletion strains, locus YNL209W, strain ssb2, hits give low values 1.01 | S. cerevisiae deletion strains, locus YNL224C, strain SQS1, hits give low values 1.01 | S. cerevisiae deletion strains, locus YNL233W, strain BNI4, hits give low values 0.978 | S. cerevisiae deletion strains, locus YNL248C, strain rpa49, hits give low values 1.01 | S. cerevisiae deletion strains, locus YNL250W, strain rad50, hits give low values 0.969 | S. cerevisiae deletion strains, locus YNL271C, strain bni1, hits give low values 0.999 | S. cerevisiae deletion strains, locus YNL298W, strain CLA4, hits give low values 0.987 | S. cerevisiae deletion strains, locus YNL307C, strain MCK1, hits give low values 1.03 | S. cerevisiae deletion strains, locus YNL322C, strain KRE1 (second series), hits give low values 0.999 | S. cerevisiae deletion strains, locus YNL322C, strain KRE1, hits give low values 0.975 | S. cerevisiae deletion strains, locus YNR049C, strain mso1, hits give low values 1 | S. cerevisiae deletion strains, locus YNR052C, strain pop2, hits give low values 1 | S. cerevisiae deletion strains, locus YOL006C, strain TOP1, hits give low values 0.875 | S. cerevisiae deletion strains, locus YOL012C, strain htz1 1.15 | S. cerevisiae deletion strains, locus YOL147C, strain pex11, hits give low values 1 | S. cerevisiae deletion strains, locus YOR001W, strain rrp6, hits give low values 1.01 | S. cerevisiae deletion strains, locus YOR061W, strain CKA2, hits give low values 0.96 | S. cerevisiae deletion strains, locus YOR069W, strain VPS5, hits give low values 1 | S. cerevisiae deletion strains, locus YOR070C, strain gyp1, hits give low values 0.995 | S. cerevisiae deletion strains, locus YOR080W, strain dia2, hits give low values 0.987 | S. cerevisiae deletion strains, locus YOR083W, strain WHI5 (second series), hits give low values 1.07 | S. cerevisiae deletion strains, locus YOR083W, strain WHI5, hits give low values 1.01 | S. cerevisiae deletion strains, locus YOR106W, strain vam3, hits give low values 1.01 | S. cerevisiae deletion strains, locus YOR136W, strain idh2, hits give low values 0.996 | S. cerevisiae deletion strains, locus YOR144C, strain elg1, hits give low values 0.999 | S. cerevisiae deletion strains, locus YOR184W, strain ser1, hits give low values 1.06 | S. cerevisiae deletion strains, locus YOR231W, strain MKK1, hits give low values 0.994 | S. cerevisiae deletion strains, locus YOR265W, strain rbl2, hits give low values 1 | S. cerevisiae deletion strains, locus YOR270C, strain vph1, hits give low values 0.998 | S. cerevisiae deletion strains, locus YOR290C, strain snf2, hits give low values 0.938 | S. cerevisiae deletion strains, locus YOR316C, strain cot1, hits give low values 0.994 | S. cerevisiae deletion strains, locus YPL051W, strain arl3, hits give low values 1.01 | S. cerevisiae deletion strains, locus YPL055C, strain LGE1, hits give low values 0.877 | S. cerevisiae deletion strains, locus YPL078C, strain atp4, hits give low values 1.01 | S. cerevisiae deletion strains, locus YPL106C, strain sse1, hits give low values 1.02 | S. cerevisiae deletion strains, locus YPL240C, strain hsp82, hits give low values 1 | S. cerevisiae deletion strains, locus YPL241C, strain CIN2, hits give low values 0.972 and 1.01 | S. cerevisiae deletion strains, locus YPL256C, strain CLN2, hits give low values 1.01 | S. cerevisiae deletion strains, locus YPR119W, strain clb2, hits give low values 0.986 | S. cerevisiae deletion strains, locus YPR141C, strain kar3, hits give low values 0.976 | S. cerevisiae deletion strains, locus YPR163C, strain tif3, hits give low values 1 | S. cerevisiae deletion strains, locus YPR167C, strain met16, hits give low values 0.993 | S. cerevisiae deletion strains, strain wtn01, hits give low values 0.98 | S. cerevisiae strains, strain wild type, hits give low values 0.97
